# Test results published in PubChem BioAssay.
# The source made the active and inactive calls. Unless noted, how the calls were made is not given here.
# Tests used:
# [1] = A549 cell viability effects, profiling panel, calcein-AM fluorescence, 48 h, basal (AID 1162); settings: higher = more signal; further: test concentration not given here
# [2] = adipocyte viability effects, profiling panel, cell-based, 3T3-L1 adipocytes, calcein-AM fluorescence, 48 h, basal (AID 1163); settings: 3T3-L1 adipocytes viability, higher = more signal; further: test concentration not given here
# [3] = HepG2 cell viability effects, profiling panel, calcein-AM fluorescence, 48 h, basal (AID 1164); settings: higher = more signal; further: test concentration not given here
# [4] = MM1S cell viability effects, profiling panel, calcein-AM fluorescence, 48 h, basal (AID 1165); settings: higher = more signal;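 further: viability of MM1S multiple myeloma cells under basal unstimulated conditions; test concentration not given here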
# [5] = basal RPMI8226 viability, no added stimulus, profiling panel, cell-based, calcein-AM fluorescence, 48 h, PK04 Diversity Set (AID 1166); settings: RPMI8226 myeloma viability, higher = more signal;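 further: cells grown under basal conditions without added stimulus; test concentration not given here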
# [6] = basal HepG2 mitochondrial membrane potential changes, profiling panel, cell-based, JC-1 fluorescence, 24 h, 100 nL compound (AID 1167); settings: higher = more signal; further: test concentration not given here
# [7] = basal 3T3-L1 adipocyte mitochondrial potential changes, profiling panel, cell-based, JC-1 fluorescence, 3T3-L1 adipocytes, 24 h, 100 nL compound (AID 1168); settings: JC-1 mitochondrial fluorescence, higher = more signal, called active from +8 up or from −8 down; further: test concentration not given here
# [8] = basal RPMI8226 mitochondrial membrane potential changes, profiling panel, cell-based, JC-1 fluorescence, 24 h, 100 nL compound (AID 1169); settings: RPMI8226 myeloma, JC-1 mitochondrial potential fluorescence, higher = more signal; further: test concentration not given here
# [9] = basal MM1S mitochondrial membrane potential changes, profiling panel, cell-based, JC-1 fluorescence, 24 h, 100 nL compound (AID 1170); settings: higher = more signal; further: test concentration not given here
# [10] = A549 lung cancer cell viability effects, profiling panel, resazurin fluorescence, 24 h, PK04 Diversity Set (AID 1171); settings: higher = more signal, called active from +8 up or from −8 down; further: test concentration not given here
# [11] = HepG2 liver cancer cell viability effects, profiling panel, resazurin fluorescence, 24 h, PK04 Diversity Set (AID 1172); settings: higher = more signal; further: test concentration not given here
# [12] = basal S. cerevisiae growth modulation, no modifier, primary screen, OD600, strain BY4716, 24 h, basal condition (AID 1173); settings: OD600, 24 h, higher = more signal, called active from +8 up or from −8 down
# [13] = MM1S myeloma cell viability, profiling panel, resazurin fluorescence, basal, 24 h, PK04 Diversity Set (AID 1174); settings: higher = more signal, called active from +8 up or from −8 down;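 further: MM1S multiple myeloma cell line; test concentration not given here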
# [14] = target: Dihydroorotate dehydrogenase (quinone), mitochondrial (Plasmodium falciparum (isolate 3D7)) (UniProt Q08210); test: PfDHODH enzyme inhibitors, primary screen, biochemical, C-terminal His tag, absorbance 600 nm (AID 1175); settings: DCIP absorbance 600 nm, higher = more signal, called active from +8 up or from −8 down;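 further: recombinant parasite enzyme with a five histidine tag at its C terminus; test concentration not given here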
# Sequence of Dihydroorotate dehydrogenase (quinone), mitochondrial (Plasmodium falciparum (isolate 3D7)) (Q08210 whole entry, looked up): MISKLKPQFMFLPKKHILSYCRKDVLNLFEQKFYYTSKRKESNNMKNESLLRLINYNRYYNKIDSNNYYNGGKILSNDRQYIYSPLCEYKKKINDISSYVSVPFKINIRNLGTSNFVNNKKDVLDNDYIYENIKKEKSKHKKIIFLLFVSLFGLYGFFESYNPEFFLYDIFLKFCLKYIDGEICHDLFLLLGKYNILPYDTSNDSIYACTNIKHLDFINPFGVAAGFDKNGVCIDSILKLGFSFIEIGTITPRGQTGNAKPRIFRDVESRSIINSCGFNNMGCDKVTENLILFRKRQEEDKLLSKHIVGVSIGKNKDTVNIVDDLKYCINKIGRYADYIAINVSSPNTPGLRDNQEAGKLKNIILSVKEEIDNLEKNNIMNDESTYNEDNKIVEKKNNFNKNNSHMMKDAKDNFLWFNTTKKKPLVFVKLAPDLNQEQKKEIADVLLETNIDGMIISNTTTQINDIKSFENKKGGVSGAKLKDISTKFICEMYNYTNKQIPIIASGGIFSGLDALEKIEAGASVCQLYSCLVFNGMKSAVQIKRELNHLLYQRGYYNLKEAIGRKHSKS
# [15] = P. aeruginosa biofilm formation inhibitors, primary screen, strain PAO1, LB-PBS medium, absorbance 600 nm (AID 1176); further: test concentration not given here; settings: P. aeruginosa PAO1 growth/biofilm, A600, 12 h; higher = more signal
# [16] = S. cerevisiae RM11-1a growth modifiers, primary screen, strain RM11-1a, OD600, basal, 24 h (AID 1177); settings: OD600, 24 h, higher = more signal, called active from +8 up or from −8 down;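 further: cultures grown under basal conditions with no added stressor; test concentration not given here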
# [17] = E. coli acrAB mutant growth effects, primary screen, E. coli filamentation inducers, strain DRC39, OD650, 24 h (AID 1178); settings: higher = more signal, called active from +8 up or from −8 down;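 further: growth measured as culture turbidity by optical density at 650 nm; test concentration not given here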
# [18] = E. coli acrAB mutant growth effects, primary screen, E. coli filamentation inducers, strain DRC39, OD650, 48 h (AID 1179);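 further: screen aims at cell division blockers that make cells filament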; settings: E. coli DRC39 delta-acrAB growth, higher = more signal, called active from +8 up or from −8 down
# [19] = RPMI8226 myeloma cell viability, profiling panel, resazurin fluorescence, basal, 24 h, PK04 Diversity Set (AID 1180); settings: higher = more signal;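 further: RPMI8826 multiple myeloma cell line at 5000 cells per well; test concentration not given here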
# [20] = target: E3 ubiquitin-protein ligase XIAP (Homo sapiens) (UniProt P98170); test: XIAP binders, primary screen, biophysical, small-molecule microarray, fluorescence 635 nm (AID 1181); settings: small-molecule microarray binding, higher = more signal;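 further: score merges 667 nm emission and signal to noise over triplicate slides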
# Sequence of E3 ubiquitin-protein ligase XIAP (Homo sapiens) (P98170 whole entry, looked up): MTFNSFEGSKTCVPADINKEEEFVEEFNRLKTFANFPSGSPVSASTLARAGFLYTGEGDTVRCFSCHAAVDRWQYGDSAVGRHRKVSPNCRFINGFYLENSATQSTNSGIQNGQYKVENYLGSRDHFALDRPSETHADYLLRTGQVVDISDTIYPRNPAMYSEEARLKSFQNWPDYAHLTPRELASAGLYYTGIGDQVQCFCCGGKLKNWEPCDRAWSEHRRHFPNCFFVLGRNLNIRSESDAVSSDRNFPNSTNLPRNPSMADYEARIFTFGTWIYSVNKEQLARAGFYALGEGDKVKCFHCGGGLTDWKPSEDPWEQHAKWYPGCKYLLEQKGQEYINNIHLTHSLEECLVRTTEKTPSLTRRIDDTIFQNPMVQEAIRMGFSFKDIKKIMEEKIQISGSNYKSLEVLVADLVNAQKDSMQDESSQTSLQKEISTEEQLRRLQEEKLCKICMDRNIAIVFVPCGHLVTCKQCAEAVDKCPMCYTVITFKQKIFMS
SMILES,z-score [1],z-score [2],z-score [3],z-score [4],z-score [5],z-score [6],z-score [7],z-score [8],z-score [9],z-score [10],z-score [11],z-score [12],z-score [13],composite z-score [14],z-score [15],z-score [16],z-score [17],z-score [18],z-score [19],composite z-score [20]
CC[C@@H]1C=C(C(=O)O)[C@H](c2ccc(C(C)C)cc2)N1S(=O)(=O)c1ccc(C)cc1,-0.658,-0.178,-0.391,-0.683,-0.251,-0.961,0.495 (inactive),-0.971,-0.574,-0.42 (inactive),-0.892,-1.01 (inactive),-0.725 (inactive),-0.976 (inactive),0.16 (inactive),-1.27 (inactive),-0.862 (inactive),0.133 (inactive),-2.23,0.198
C=CCOC(=O)[C@@H]1[C@H]2C(=O)O[C@H](c3ccccc3)[C@H](c3ccccc3)N2[C@H](c2ccc(OCCOC(=O)[C@H]3C[C@H]4C(=O)N[C@@H](Cc5ccccc5)C(=O)N4[C@H]3c3ccc(O)cc3)cc2)[C@@]12C(=O)Nc1ccc(I)cc12,-0.688,-0.724,-0.0809,-3.46,-2.98,-0.638,1.43 (inactive),-0.609,-1.4,-0.0596 (inactive),-0.0291,-0.149 (inactive),-1.98 (inactive),-8.55 (active),0.932 (inactive),2.52 (inactive),-1.52 (inactive),-1.06 (inactive),-1.01,-0.187
C=C(C(=O)CC[C@@H](OC(=O)c1cccnc1)c1ccc(OCCO)cc1)C(C)C,-1.9,-1.63,-3.17,-3.39,-1.9,-0.959,-0.0274 (inactive),-0.304,-1.41,-1.34 (inactive),-0.706,-18.4 (active),-0.446 (inactive),-3.83 (inactive),0.907 (inactive),-22.2 (active),-0.706 (inactive),-0.694 (inactive),-1.56,-0.184
COc1ccc(C#Cc2ccc3c(c2)[C@]2(C(=O)N3)[C@H](c3ccc(OCCO)cc3)N3[C@H](c4ccccc4)[C@H](c4ccccc4)OC(=O)[C@H]3[C@@H]2C(=O)Nc2nc3ccccc3s2)cc1,1.47,0.292,0.891,-1.69,-1.37,-2.95,6.28 (inactive),-1.3,-1.71,-1.23 (inactive),0.534,0.436 (inactive),0.217 (inactive),-3.02 (inactive),3.64 (inactive),1.55 (inactive),0.528 (inactive),1.25 (inactive),0.174,0.75
O=C1C2C=CC(C(O)c3ccc(B(O)O)cc3)N(Nc3ccc([N+](=O)[O-])cc3)C2C(=O)N1c1ccccc1 (stereo not given),-2.05,-0.167,-5.4,0.0297,-4.09,-1.66,3.71 (inactive),-0.213,-1.22,0.0312 (inactive),0.0107,-17.3 (active),-0.307 (inactive),-3.05 (inactive),0.188 (inactive),-22.9 (active),-1.01 (inactive),-0.657 (inactive),-0.423,0.0823
CCCNC(=O)[C@@]1(C)c2ccccc2C(=O)N(Cc2cc(F)cc(C(F)(F)F)c2)[C@H]1c1ccc(CO)cc1,-0.575,0.237,-0.14,-0.0049,1.18,2.08,0.224 (inactive),0.795,-0.749,1.79 (inactive),1.08,-0.769 (inactive),1.16 (inactive),0.134 (inactive),-0.164 (inactive),0.196 (inactive),0.249 (inactive),0.113 (inactive),1.63,-0.181
O[C@@H](Cc1ccccc1)[C@@H](/C=C/c1ccccc1)NCc1ccccc1Br,0.0965,-0.766,-0.0276,-1.3,-0.771,0.313,0.19 (inactive),-0.228,-1.8,-0.396 (inactive),0.13,-6.87 (inactive),0.119 (inactive),-1.05 (inactive),-0.107 (inactive),-0.955 (inactive),0.429 (inactive),-0.21 (inactive),0.115,-0.214
C=C(COC)C(=O)CC[C@@H](OC(=O)c1ccccc1-c1ccccc1C(=O)O)c1ccc(CO)o1,-1.46,-0.736,-2.67,-1.69,-0.883,-2.74,0.429 (inactive),-0.323,-0.857,-1.03 (inactive),-0.731,-17.9 (active),-0.0674 (inactive),-6.3 (inactive),0.85 (inactive),-21.6 (active),0.163 (inactive),-0.171 (inactive),0.62,0.294
[N-]=[N+]=NCc1ccccc1C[C@]1(C(=O)NCc2ccccc2)COC(c2ccc(OCCCO)cc2)=N1,-2.45,-0.679,-3.8,-3.38,-4.32,0.762,0.768 (inactive),-0.891,-2.3,-1.42 (inactive),-1.89,1.55 (inactive),-5.64 (inactive),1.1 (inactive),0.385 (inactive),3.06 (inactive),1.45 (inactive),0.376 (inactive),-4.15,0.488
Cc1ccc(F)cc1S(=O)(=O)N[C@@H]1CCN(Cc2ccc(C(F)(F)F)cc2)C1,-0.455,-1.68,-1.82,-2.4,-2.09,-3.18,-0.332 (inactive),-0.615,-1.75,-0.196 (inactive),-0.29,-10.8 (active),-0.529 (inactive),-0.315 (inactive),-0.553 (inactive),0.338 (inactive),0.0136 (inactive),-1.2 (inactive),-0.979,-0.177
COCC1=C([C@H](O)CCc2ccccc2)[C@H](CO)[C@@H]2C(=O)N(Cc3ccccc3)C(=O)[C@@H]2C1,0.883,0.709,0.984,0.418,0.438,0.592,0.424 (inactive),0.469,-1.37,0.859 (inactive),-0.062,-1.55 (inactive),0.0871 (inactive),-1.91 (inactive),-0.295 (inactive),0.723 (inactive),1.09 (inactive),0.738 (inactive),0.449,-0.031
CC(C)C(CO)N1C(=O)[C@@H]2[C@H]3C(=O)OCC=C[C@H]3OC23C=CCN(c2ccc4ccccc4c2)C(=O)[C@@H]13 (stereo not given in full),-0.339,0.126,0.21,0.88,-1.02,-0.124,0.106 (inactive),-0.651,1.1,0.156 (inactive),-0.128,0.485 (inactive),0.112 (inactive),0.958 (inactive),-0.497 (inactive),1.24 (inactive),0.483 (inactive),0.347 (inactive),0.133,-0.0476
[N-]=[N+]=Nc1ccccc1[C@H]1OC(c2ccc(OCCCO)cc2)=N[C@@]1(CCS(=O)(=O)c1ccccc1)C(=O)N1CCOCC1,0.412,-0.0376,0.402,-0.655,-0.184,-1.34,-0.392 (inactive),-0.666,-1.47,-0.913 (inactive),-0.512,0.917 (inactive),-1.45 (inactive),0.499 (inactive),1.75 (inactive),1.45 (inactive),0.713 (inactive),0.187 (inactive),-1.33,0.389
C=C(CCCC)C(=O)CC[C@@H](OC(=O)c1ccccc1-c1ccccc1C(=O)O)c1ccc(CO)o1,-0.64,0.498,0.102,0.227,-0.91,-1.24,-0.26 (inactive),0.479,-0.0259,-0.476 (inactive),0.0232,-0.712 (inactive),0.225 (inactive),-2.93 (inactive),1.32 (inactive),-0.279 (inactive),-0.079 (inactive),-0.218 (inactive),-0.0459,0.0842
Cc1ccc([C@H]2C(C(=O)O)=C[C@@H](C(C)C)N2S(=O)(=O)c2ccc(C)cc2)cc1,-0.828,-0.762,-0.639,0.0411,-1.48,-0.713,-0.385 (inactive),0.59,-0.809,-0.194 (inactive),-0.357,-0.502 (inactive),-0.645 (inactive),-0.695 (inactive),0.546 (inactive),-0.577 (inactive),-0.717 (inactive),0.0184 (inactive),-1.4,0.0264
[N-]=[N+]=Nc1ccccc1C[C@]1(C(=O)N2CCCCC2)N=C(c2ccc(OCCCO)cc2)O[C@H]1c1ccccc1N=[N+]=[N-],-0.0955,0.164,-2.44,-3.54,-3.89,-0.599,-0.0935 (inactive),-1.09,-2.64,-0.909 (inactive),-0.776,-0.254 (inactive),-3.52 (inactive),0.584 (inactive),1.07 (inactive),0.975 (inactive),-0.125 (inactive),-0.319 (inactive),-4.29,0.0727
CCCCC(=C=CC[C@H](O)c1ccccc1OCCO)C[C@H](O)c1cc(Cl)cc(Cl)c1O,0.441,-0.0739,0.105,-3.29,-2.59,-0.605,0.201 (inactive),-0.655,-1.13,0.135 (inactive),-0.268,-4.13 (inactive),-0.392 (inactive),-1.69 (inactive),0.33 (inactive),0.31 (inactive),0.504 (inactive),0.32 (inactive),-0.45,-0.138
